# Compounds without any hit were thinned out: in the full panel of roughly 83,000, 20% have a hit.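 Compound tested at a single concentration for 48 hours in 96-well plates; a percent growth value below 10 was scored as active.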 Values without a mark were called inactive. The source made the active and inactive calls.
# System: PC-3 prostate
# Assay: NCI-60 one-dose screen, 48 h (100 = growth as untreated, 0 = no growth, -100 = all killed)
# Conditions: 10 µM unless noted
row,Structure (SMILES),growth [%]
1,O=C1c2c(c3c4cccnc4[nH]c3c3ccc4ccccc4c23)C(=O)N1CCN1CCCCC1,59.5
2,COc1ccc(-c2nc(SCCC(C)C)nc(N/N=C\c3ccc(O)cc3)c2C#N)cc1,72.4
3,CN(C)C(=O)C1=NC(CO)C(=O)N(c2ccc(Cl)cc2)N1 (configuration not stated),90.8

# System: SK-MEL-5 melanoma
# Assay: as above
# Conditions: 10 µM unless noted
row,Structure (SMILES),growth
1,O=C1Nc2ccc(Br)cc2/C1=N\c1nnc(-c2ccc(Cl)cc2)o1,77.2%
2,C#C[C@]1(O)CC[C@H]2[C@@H]3CC=C4c5sc(Nc6cccc(C)n6)nc5CC[C@]4(C)[C@H]3CC[C@@]21C,3.52% (active)
3,COc1ccc(-c2nnc(/N=C3/C(=O)Nc4ccc(Br)cc43)o2)cc1,98.8%
4,O=C1c2c(c3c4cccnc4[nH]c3c3ccc4ccccc4c23)C(=O)N1CCN1CCOCC1,43.9%
5,C#C[C@]1(O)CC[C@H]2[C@@H]3CC=C4c5sc(Nc6nc(C)cc(OC)n6)nc5CC[C@]4(C)[C@H]3CC[C@@]21C,17.9%
6,COc1ccc(/C=C/C(=O)c2nnn(-c3ccc(C(=O)O)cc3)c2C)cc1OC,103%
7,COc1cc(O)c2c(c1)/C=C/C[C@H](O)[C@H](O)C(=O)/C=C\C[C@H](C)OC2=O,-57.9% (active)
8,O=S(=O)(Nc1ccc(C2CC2)cc1)c1ccc(-c2cnc(C3CC3)o2)cc1,74.7%
9,COc1ccc(-c2nc(SCC(C)C)nc(N/N=C\c3cccc([N+](=O)[O-])c3)c2C#N)cc1,68.3%
10,CCCCCCNC(=O)Oc1ccc(/C(=C(\C)c2ccc(OC)cc2)c2ccc(OCCN(C)C)cc2)cc1,69.9%
11,CC(C)c1nn(-c2ccccc2)c(N2CCCCC2)c1/C=N/NC(N)=S,87.5%
12,C#C[C@]1(O)CC[C@H]2[C@@H]3CC=C4c5sc(Nc6ccc(OC)nc6)nc5CC[C@]4(C)[C@H]3CC[C@@]21C,52.1%
13,COc1ccc(-c2ccc3c4c(cccc24)C(=O)N(N2C(=O)c4cccc5cccc(c45)C2=O)C3=O)cc1,99.6%
14,NS(=O)(=O)Oc1ccc2nc(Nc3ccc(F)c(F)c3)ccc2c1,98.7%
15,O=C1c2c(c3c4cc(Br)ccc4[nH]c3c3ccc4ccccc4c23)C(=O)N1CCN1CCNCC1,91.4%
16,CC1CCN(S(=O)(=O)c2ncsc2-c2ccccc2)CC1,96.8%
17,O=C1NC(=O)c2c1c1c3ccccc3ccc1c1[nH]c3ccccc3c21,-18.1% (active)
18,CCN(CC)CCN1C(=O)c2c(c3c4cc(Br)ccc4[nH]c3c3ccc4ccccc4c23)C1=O,-83.6% (active)
19,Clc1ccc(-c2csc(N/N=C/c3nc4ccccc4n3C3CC3)n2)cc1,97.1%
20,Cc1ccc(-c2csc(N/N=C/c3nc4ccccc4n3C3CC3)n2)cc1,5.51% (active)
21,C#C[C@]1(O)CC[C@H]2[C@@H]3CC=C4c5sc(-c6ccccn6)nc5CC[C@]4(C)[C@H]3CC[C@@]21C,91%
22,O=C1c2c(c3c4cccnc4[nH]c3c3ccc4ccccc4c23)C(=O)N1CCN1CCNCC1,91.7%
23,O=C1c2c(c3c4cccnc4[nH]c3c3ccc4ccccc4c23)C(=O)N1CCN1CCCCC1,48.1%
24,COc1ccc(-c2nc(SCCC(C)C)nc(N/N=C\c3ccc(O)cc3)c2C#N)cc1,89.2%

# Reference: PubChem BioAssay (NCI)
